This is an account of results in PubChem BioAssay AID492952 (Southern Research Specialized Biocontainment Screening …, 2010).

The whole screen tested about 2,300 compounds, of which about 1,500 (65%) were called active. How the calls were made is not given here. The set was probably picked from earlier hits. The list shows a part of the results. Entries with a potency or affinity are not part of this list.

A short description of this assay: replicating M. tuberculosis growth inhibition, dose response, non-replicating M. tuberculosis project, H37Rv (AID 492952).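 Further: Mycobacterium tuberculosis grown in culture; growth inhibition read after a week of incubation.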 As to conditions: series mostly up to 50 µM.
Regarding `COC(=O)c1ccccc1NC(=O)C1CC(c2ccc(F)cc2)=NO1` (configuration not stated), the outcome was inactive.
The value for `CC(=O)CCC1CC(c2ccc(Cl)cc2)=NO1` (configuration not stated) was “inactive”; that for `COc1ccc(OCCC(=O)OCC(=O)Nc2ccc(Br)cc2)cc1` was “inactive”; that for `CC(C)(C)c1ccc(OCCC(=O)OCC(=O)NC2CCCCC2)cc1` was “inactive”.
Take `O=C(COc1ccc([N+](=O)[O-])cc1)NNC(=O)c1cccs1`: the compound was classed as inactive.
Regarding `CC/C(=C\c1oc2cc3ccccc3cc2[n+]1CC)Nc1ccccc1`, the compound was classed as inactive.
As to `Brc1ccc(OCCCCN2CCCCC2)cc1`, the result was inactive.
With `CCc1nnc(NC(=O)CN2CCN(c3ccccc3F)CC2)s1`, the outcome was inactive.
As for `CCOC(=O)c1c(-c2ccc(C)o2)csc1NC(=O)CN1CCCCC1`, the call was inactive.
As to `COc1ccc2cc(C(=O)NCc3ccccc3)c(=O)oc2c1`, the result was inactive.
To `NC(=O)N/N=C/c1ccccc1OC(=O)c1cc2ccccc2oc1=O` belongs “inactive”.
For the compound `COCCNC(=O)c1cc2cc(Cl)cc(Cl)c2oc1=O`, the outcome was inactive.
Consider `COc1cccc2cc(C(=O)c3ccc([N+](=O)[O-])cc3)oc12`, for which the compound was called inactive.
For `CC(C)[C@H](NC(=O)c1ccc(Br)cc1)C(=O)NC1CCCCC1`, the result was inactive.
`Oc1ccc(Cl)cc1CNCc1ccc(F)cc1`: the compound was classed as inactive.
Take `O=C(N/N=C/c1coc2ccccc2c1=O)c1ccc(Cl)cc1`: the call was inactive.
As for `C=CCn1c(=O)c(C(=O)Nc2cccnc2)c(O)c2ccccc21`, the outcome was inactive.
In the case of `O=C(N/N=C/c1cccc(F)c1)c1c(O)c2ccccc2[nH]c1=O`, the compound was classed as inactive.
The value for `O=C1CC(N2CCSCC2)C(=O)N1CCc1ccccc1` (configuration not stated) was “inactive”; that for `Cc1cc2ccccc2n1CCNC(=O)C(C)(C)C` was “inactive”; that for `CC1CCN(CCOCCSc2ccc(Cl)cc2)CC1` was “inactive”.
As to `O=C(COc1ccc(Cl)cc1)Nc1ccc2[nH]ncc2c1`, the compound was classed as inactive.
On to `CCCCCCNC(=O)c1ccc(Br)o1`, for which the compound was classed as inactive.
In the case of `CCOc1ccc(OCc2ccc(C(=O)N/N=C(\C)c3ccccn3)cc2)cc1`, the compound was classed as inactive.
For `COc1ccc(C(=O)Nc2ccccc2C(=O)N/N=C/c2ccco2)cc1`, the call was inactive.
As for `C=CCNc1nc(C(=O)OCC(=O)c2cccc(Br)c2)cs1`, the compound was called inactive.
`CC(=O)NCCOC(=O)Nc1sc(=S)n(C)c1C`: the compound was called inactive.
For the compound `C/C(=N\Nc1ccc(Cl)cc1)c1ccccn1`, the call was inactive.
With `Cc1cc(O)c(-c2cc(O)c(C)cc2O)cc1O`, the compound was classed as inactive.
To `O=C(COC(=O)c1ccccn1)Nc1cccc(Cl)c1Cl` belongs “inactive”; to `COC(=O)c1ccc(COC(=O)CCS(=O)(=O)c2ccc(C)cc2)cc1`, “inactive”.
With `CC(C)(C)C(=O)COc1ccccc1[N+](=O)[O-]`, the result was inactive.
With `COCCn1c(C)cc(C(=O)COC(=O)c2ccc(Br)o2)c1C`, the compound was called inactive.
Turning to `C=CC[n+]1ccn(-c2nc3ccccc3nc2[N-]S(=O)(=O)c2cccs2)c1`, the outcome was inactive.
Take `CCCCSc1nnc(-c2cc(Br)ccc2N)c(=O)[nH]1`: the result was inactive.
As to `Cc1ccc(C(=O)CCNc2ccc(Br)cc2)o1`, the result was inactive.
As to `C/C(=N\NC(=O)c1cccs1)c1ccc2c(c1)OCO2`, the compound was called inactive.
As for `CC(Cc1cccs1)NC(=O)c1cccc(Cl)c1` (configuration not stated), the call was inactive.
For the compound `Cc1ccc(C(=O)CCNc2ccc(F)c(Cl)c2)o1`, the outcome was inactive.
Consider `Cc1ccc(NC(CC(=O)c2ccccc2)C(=O)O)cc1Cl` (configuration not stated), for which the call was inactive.
Consider `COc1cc(C(=O)CCN2CCC(c3ccccc3)C2)cc(OC)c1OC` (configuration not stated), for which the compound was called inactive.
To `CC(C)COc1ccc(C(=O)CCN2CCCCC2)cc1` belongs “inactive”; to `CC(C)Oc1ccc(C(=O)CCN2CCCCC2)cc1`, “inactive”; to `CCCCc1ccc(NS(=O)(=O)c2c(C)n(C)c(=O)n(C)c2=O)cc1`, “inactive”.
In the case of `C=C(C)C1CC=C(C)/C(=N/NC(=O)CNc2ccc(OCC)cc2)C1` (configuration not stated), the call was inactive.
Take `CC1N(C)c2cccc3cccc(c23)N1C`: the compound was called inactive.
As to `CCCCCCCCCCn1ccc(=N)cc1`, the compound was classed as inactive.
As to `CCc1ccc(OCCCC(=O)NCc2ccco2)cc1`, the compound was classed as inactive.
With `Nc1ccc2c(c1)oc1ccccc12`, the compound was classed as inactive.
`CCOC(=O)c1cn(Cc2cccc(Cl)c2)nn1`: the compound was classed as inactive.
For the compound `COc1cc(/C=C2\C(=O)N(c3ccc(S(N)(=O)=O)cc3)N=C2C)ccc1OC(=O)c1ccco1`, the compound was classed as inactive.
On to `COc1cc(/C=N/Nc2ccc(Cl)c(C(=O)O)c2)ccc1OC(=O)c1ccco1`, for which the result was inactive.
Take `O=C(COc1ccccc1)NNc1nc2ccccc2s1`: the result was inactive.
The value for `CC/C(=C\C=C\[C@@H]1C=C[C@@H]2CCC[C@H]2[C@@H]1C(=O)c1ccc[nH]1)[C@@H]1O[C@@H]([C@@H](C)C(=O)O)CC[C@@H]1C` was “inactive”; that for `Cc1cccc(NCc2ccc([N+](=O)[O-])s2)c1` was “inactive”.
Regarding `CCCc1nnc(-c2ccc(OC)cc2)o1`, the result was inactive.
With `CCc1ccc(C(=O)NC2CCCCC2)s1`, the compound was classed as inactive.
With `CCc1cc(C=NC2CCCCC2)c(O)s1`, the outcome was inactive.
`CC(=O)c1c(O)cc(=O)n(-c2ccccc2)c1-c1ccc(C)cc1`: the call was inactive.
On to `CCOC(=O)c1c(NC(=O)COC(=O)c2ccccn2)sc2c1CCC2`, for which the result was inactive.
For the compound `O=C(Oc1cccc([N+](=O)[O-])c1)c1ccc2c(=O)n3c(nc2c1)CCC3`, the compound was called inactive.
As for `Cc1ccc2c(CC(=O)OCC(=O)Nc3ccc(Cl)cn3)coc2c1`, the outcome was inactive.
As for `Cc1ccc(NC(=O)CN(C)C2CCCCC2)cc1Br`, the call was inactive.
On to `O=C(Nc1ccccc1N1CCCC1)c1cccc(F)c1`, for which the compound was called inactive.
Regarding `Cc1noc(C)c1COc1ccc(C(=O)Nc2ccccn2)cc1`, the compound was called inactive.
The value for `O=C(Nc1ncccn1)c1ccc([N+](=O)[O-])o1` was “inactive”; that for `O=C(Nc1ncccc1O)c1ccc(Oc2ccccc2)cc1` was “inactive”; that for `O=C(Nc1cccnc1)c1ccc(-c2ccc(Cl)cc2)o1` was “inactive”.
With `CCOC(=O)c1ccc(N=C2SC(C(=O)Nc3ccc(C(=O)O)cc3)CC(=O)N2Cc2cccs2)cc1` (configuration not stated), the compound was called inactive.
The value for `COC(=O)C1=C(C(=O)OC)C(c2cc(Cl)ccc2O)c2sc(=O)[nH]c2S1` (configuration not stated) was “inactive”.
On to `Cc1ccc(SCCC(=O)OCC(=O)NCC2CCCCC2)cc1`, for which the compound was classed as inactive.
Consider `COc1ccccc1NC(=O)CCN1CCN(c2ccc(Cl)cc2)CC1`, for which the outcome was inactive.
For the compound `CC(/C=C/c1ccco1)=N/NC(=O)c1ccc(C)nc1`, the result was inactive.
To `CC(/C=C/c1ccc2c(c1)OCO2)=N/NC(=O)C1COc2ccccc2O1` (configuration not stated) belongs “inactive”; to `O=C(N/N=C/c1ccc(Br)s1)c1cccnc1`, “inactive”.
Turning to `O=C(N/N=C/c1ccc[nH]1)c1cccnc1`, the compound was classed as inactive.
Regarding `Cn1cccc1/C=N/NC(=O)c1ccco1`, the compound was classed as inactive.
Regarding `O=C(N/N=C/c1ccc[nH]1)c1ccc(Cl)cc1`, the outcome was inactive.
Take `O=C(O)c1ccc(-n2nc(C(F)(F)F)c3c2CCCC3)cc1`: the compound was classed as inactive.
Regarding `CCc1cc2c3c(c1)C(C)CC(C)(C)N3C(=O)/C2=C1\SC(=O)NC1=O` (configuration not stated), the result was inactive.
`COc1cccc(-c2nc(C=O)cs2)c1`: the outcome was inactive.
To `Cc1cc(C=C2C(=O)N(C)C(=S)N(C)C2=O)c(C)n1-c1cccnc1` belongs “inactive”.
Turning to `Cc1ccnc(-n2c(C)cc(/C=C3\C(=O)NC(=S)N(C)C3=O)c2C)c1`, the result was inactive.
Turning to `CCCCCCCC(=O)NNC(=O)c1ccc(F)cc1`, the outcome was inactive.
For `Cc1ccc(S(=O)(=O)CCC(=O)Nc2nc(-c3ccncc3)cs2)cc1`, the result was inactive.
As for `CCCCOc1ccc(NC(=O)CN2CCN(Cc3ccccc3)CC2)cc1`, the call was inactive.
Take `O=C(NN=C1C2CC3CC1CC(Cl)(C3)C2)c1cccs1`: the result was inactive.
Regarding `Cc1ccc(NC(=O)C2COc3ccccc3O2)nc1` (configuration not stated), the call was inactive.
For `CCC(=O)N/N=C/c1ccc(-c2ccc(Cl)cc2)o1`, the call was inactive.
As for `Cc1cccc(C)c1N1C(=O)CC(N2CCSCC2)C1=O` (configuration not stated), the compound was classed as inactive.
Regarding `CCCCCCCC(=O)N/N=C(/C)c1c(O)cc(C)oc1=O`, the compound was called inactive.
As for `Cc1cc(CN(C)C)c(O)c(C2(C)CCCCC2)c1`, the compound was classed as inactive.
Turning to `COc1ccccc1C(c1nnnn1Cc1ccccc1)N1CCC(C(N)=O)CC1` (configuration not stated), the compound was classed as inactive.
On to `O=C(N/N=C/c1ccc[nH]1)c1ccc2c(c1)OCO2`, for which the call was inactive.
Consider `O=C(NCc1cccs1)c1ccc(Br)o1`, for which the call was inactive.
Turning to `O=C(CC1CC2CCC1C2)NCc1cccs1` (configuration not stated), the outcome was inactive.
To `CC(C)c1cc(C(=O)N/N=C/C=C/c2ccccc2)n[nH]1` belongs “inactive”; to `Cc1cc(C(=O)N/N=C/c2cccc(Cl)c2Cl)no1`, “inactive”.
In the case of `O=C(N/N=C/c1cc(Br)cc(Cl)c1O)c1ccc2c(c1)OCO2`, the compound was called inactive.
To `CC1(CCc2ccc3c(c2)OCO3)NC(=O)c2ccccc2N1` (configuration not stated) belongs “inactive”; to `CC1=CC(=O)NP(=O)(Oc2ccc3ccccc3c2)N1` (configuration not stated), “inactive”.
Take `CC(=O)c1c(C)n(C)c2ccc(OC(=O)c3ccco3)cc12`: the result was inactive.
In the case of `CCN(CC)CCNC(=O)c1[nH]c2ccc(OCc3ccccc3)cc2c1C`, the outcome was inactive.
Take `Cc1cc2cc(CNC(=O)COc3ccccc3)ccc2n1C`: the outcome was inactive.
To `CCOc1ccc(-c2ccc(SCC)nn2)cc1` belongs “inactive”.
For `Oc1ccccc1Nc1nc(NCC2CCCO2)c2ccccc2n1` (configuration not stated), the result was inactive.
Consider `CCCCCCC1CC(C)(C(=O)CNc2nncs2)OC1=O` (configuration not stated), for which the compound was classed as inactive.
Regarding `Cc1cc2nc(CSc3ccc(Cl)cc3)cc(=O)n2[nH]1`, the outcome was inactive.
As to `Cc1cc(C)c2sc(NC(=O)C3=COCCO3)nc2c1`, the result was inactive.
Consider `O=C(c1nnc(-c2ccc(Cl)cc2)o1)C1CCCC1`, for which the compound was classed as inactive.
The value for `CN(C)Cc1ccccc1Sc1ccccc1Br` was “inactive”; that for `C(#CCN1CCOCC1)COCc1ccccc1` was “inactive”.
As for `CNC(=O)c1[nH]cnc1C(=O)Nc1ccc(Cl)cc1`, the result was inactive.
With `COc1ccc(/C(=N/O)C(C)(C)NO)cc1`, the outcome was inactive.
`CC1COC(=O)C(NNc2ccc(Cl)c(Cl)c2)=N1` (configuration not stated): the call was inactive.
Regarding `O=C(NC(=S)NCCc1ccccc1)c1ccccc1`, the result was inactive.
For the compound `CCOC(=O)C1CCCN(Cc2ccc(OCc3ccccc3)cc2)C1` (configuration not stated), the result was inactive.
For the compound `CC(C)c1ccc(N2C(=O)CC(Sc3ncn[nH]3)C2=O)cc1` (configuration not stated), the compound was classed as inactive.
Take `CC1=NN(C(=O)c2csc(C)c2)C(O)(C(F)(F)F)C1` (configuration not stated): the compound was called inactive.
As to `CC1=NN(C(=O)c2csc(C(C)C)c2)C(O)(C(F)(F)F)C1` (configuration not stated), the outcome was inactive.
To `O=C(COC(=O)c1ccc(Br)o1)Nc1ncc([N+](=O)[O-])s1` belongs “inactive”.
Turning to `Nc1cccn2c(-c3ccc(Cl)cc3)cnc12`, the compound was called inactive.
